Records with an inconclusive call do not appear. Entries that show only a call come without a potency. A number with no mark means an inactive call. The source made the active and inactive calls. The call rests on the fitted dose curve.
Target: Beta-2 adrenergic receptor (Homo sapiens) (UniProt P07550)
Assay: Adrenergic beta2 receptor (ADRB2) small molecule agonists, cell-based qHTS assay (AID 1963593);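 further: CHO cells stably overexpressing human ADRB2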
Summary of the method: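 CHO cells stably over-expressing ADRB2 were plated overnight at 37C, then dosed with compounds plus a stimulation mix containing 100uM IBMX and 25uM Ro-20-1724 for 0.5hr at room temperature. cAMP was measured by HTRF competition, 1hr.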

Chain of Beta-2 adrenergic receptor (Homo sapiens) (P07550 whole entry, looked up): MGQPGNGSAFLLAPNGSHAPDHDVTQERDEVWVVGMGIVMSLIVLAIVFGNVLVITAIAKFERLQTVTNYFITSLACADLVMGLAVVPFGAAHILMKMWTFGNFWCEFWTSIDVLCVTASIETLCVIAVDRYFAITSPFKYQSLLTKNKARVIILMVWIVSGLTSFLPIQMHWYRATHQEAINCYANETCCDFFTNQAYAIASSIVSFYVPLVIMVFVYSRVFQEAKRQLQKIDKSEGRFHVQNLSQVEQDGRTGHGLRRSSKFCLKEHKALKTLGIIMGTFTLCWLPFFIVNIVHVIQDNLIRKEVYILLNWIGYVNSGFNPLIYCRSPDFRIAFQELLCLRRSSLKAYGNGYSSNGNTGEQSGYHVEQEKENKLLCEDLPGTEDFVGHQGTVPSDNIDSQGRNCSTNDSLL

SMILES | Potency | activation
N=C(N=C(N)N)N1CCOCC1 | inactive | 
Cl/C(=C\n1cncn1)c1ccc(Cl)cc1Cl | inactive | 
CCC(O)CO (stereo not given) | inactive | 
C/C=C(\C)C(=O)OC/C=C(\C)CCC=C(C)C | inactive | 
C=CCn1cc[n+](C)c1 | inactive | 
CC/C=C\C#N | inactive | 
CN(C)c1ccc(Cc2ccc(N(C)C)cc2)cc1 | inactive | 
CCOC(=O)c1ccc(C)cc1 | inactive | 
Cc1ccc(C2OC[C@@H]3OC(c4ccc(C)cc4)O[C@H]([C@H](O)CO)[C@@H]3O2)cc1 (stereo not given in full) | inactive | 
CC(C)=CCC/C(C)=C/C(=O)O | inactive | 
CCNc1cc(O)ccc1C | inactive | 
CCc1cnc(C(=O)O)c(C(=O)O)c1 | inactive | 
CNC(=O)Nc1ccc(Cl)c(Cl)c1 | inactive | 
CN(C(=O)c1c(O)c2ccccc2n(C)c1=O)c1ccccc1 | inactive | 
CCC(C)(C)C1CCC(OC)CC1 (stereo not given) | inactive | 
C=CC(C)(O)CC/C=C(\C)CCC=C(C)C (stereo not given) | inactive | 
O=c1[nH]c(=O)c2cn[nH]c2[nH]1 | inactive | 
CCN(CC)c1ccc(C=O)c(O)c1 | inactive | 
N[C@H]1C(O)O[C@H](CO)[C@@H](O)[C@@H]1O (stereo not given in full) | inactive | 
CC(=O)c1ccc2ccccc2c1 | inactive | 
OC1(c2ccc(Cl)cc2)CCNCC1 | inactive | 
Cc1ccc(S(=O)(=O)O)c(C)c1 | inactive | 
C=COCCOCCOCCOC=C | inactive | 
C=COCCCC | inactive | 
CC(C)CCCCCOC(=O)CCS | inactive | 
CC(=O)c1ccc(O)c(C(N)=O)c1 | inactive | 
NS(=O)(=O)c1ccccc1Cl | inactive | 

SMILES | Potency | activation
OCC1(CO)COCOC1 | inactive | 
CCOC(OCC)C(=O)c1ccccc1 | inactive | 
CCCc1c2oc(C(=O)O)cc(=O)c2cc2c(=O)cc(C(=O)O)n(CC)c12 | inactive | 
CCC(C(=O)OCCOCCN(CC)CC)c1ccccc1 (stereo not given) | inactive | 
NC(=O)c1ccccc1N | inactive | 
CCCCCCCCCOS(=O)(=O)O | inactive | 
COc1cccc(OC)c1C(=O)N[C@@H]1C(=O)N2[C@@H]1SC(C)(C)[C@@H]2C(=O)O | inactive | 
C=CC(O)CCCCC (stereo not given) | inactive | 
O=C(c1ccccc1)C1(O)CCCCC1 | inactive | 
COC(=O)c1ccc2cc(C(=O)OC)ccc2c1 |  | 21.2% [at 19 µM]
NC(=O)c1ccc([N+](=O)[O-])cc1Cl | inactive | 
C=C(C)[C@@H]1CC[C@@H](C)C[C@@H]1O | inactive | 
CCN1C(=O)c2ccccc2C1Nc1ccc(OCCN2CCCCC2)cc1 (stereo not given) | inactive | 
NCc1ccc(S(N)(=O)=O)cc1 | inactive | 
CC(=O)O[C@@H]1C[C@@H]2CC[C@@]1(C)C2(C)C | inactive | 
C=C(C)[C@@H]1CCC2=CCC[C@@H](C)[C@]2(C)C1 | inactive | 
Cc1ccc(-c2ccccc2C#N)cc1 | inactive | 
CC(C=O)c1ccccc1 (stereo not given) | inactive | 
CCC(C)c1ccccc1 (stereo not given) | inactive | 
c1ccc(CSCc2ccccc2)cc1 | inactive | 
Cc1ccc(C(C)c2ccc(C)c(C)c2)cc1C | inactive | 
CCOC(=O)NCCC[Si](OCC)(OCC)OCC | inactive | 
CN1CCCC1=O | inactive | 
CC(C)CCCCCOC(=O)CS | inactive | 
CC(=O)c1ccccc1N | inactive | 
CCCC(O)C(O)CO (stereo not given) | inactive | 
Nc1nccs1 | inactive | 

SMILES | Potency | activation
CC(C)CCCCCCCCCCCCCCC(=O)O | inactive | 
O=[N+]([O-])c1ccc(Oc2ccc([N+](=O)[O-])cc2)cc1 | inactive | 
O=C(O)c1ccc(CO)o1 | inactive | 
CC1(C)[C@H]2CC[C@]1(C)[C@H](O)C2 | inactive | 
O=C1Nc2ccccc2C1=O | inactive | 
CCC1COC(=O)O1 (stereo not given) | inactive | 
O=C1OC(=O)c2ccccc21 | inactive | 
CCN(CC)S(=O)(=O)c1ccc(C(=O)O)cc1 | inactive | 
CC(C)(CO)[C@@H](O)C(=O)NCCC(=O)O | inactive | 
O=C[O][Al]([O]C=O)[O]C=O | inactive | 
CCCCCCCCO[C@@H]1O[C@H](CO)[C@@H](O)[C@H](O)[C@H]1O | inactive | 
N#CC1(c2ccc(F)cc2)CCC(=O)CC1 | inactive | 
C=CC(=O)CCCCC | inactive | 
O=C(O)c1ccccc1-n1cc(C(=O)O)c(=O)c2cc(Nc3c(F)cc(F)cc3Cl)c(Cl)cc21 | inactive | 
CC(=O)c1cc(C)oc1C | inactive | 
CCCCCCCCC(=O)OCC | inactive | 
CCc1c(Br)c(Br)c(Br)c(Br)c1Br | inactive | 
OCC#CCO | inactive | 
CC(C)OC=O | inactive | 
CCOC(=O)c1ccc(OCCN2C[C@H](O)[C@@H](O)[C@H](O)[C@H]2CO)cc1 | inactive | 
CCOCCOCCOCCO | inactive | 
COC(=O)c1ccc([N+](=O)[O-])cc1 | inactive | 
CC1=CC(=O)[C@H]2C[C@@H]1C2(C)C | inactive | 
CC1=CC(=O)c2ccccc2C1=O | inactive | 
CCCC(C)CO (stereo not given) | inactive | 
CC(C)OCCO | inactive | 

— PubChem BioAssay (Tox21)
